High-throughput results deposited in PubChem by several laboratories.
Hits are enriched below; roughly 32% of the tested compounds scored in any of these assays.
CYP2C9 inh: inhibitors of human CYP2C9; 96,000 compounds, 20% hits; inhibition, % at 5 µM; AID 777; CYP2C9 Supersomes, luciferin-H conversion, luminescence;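 active = blocking of liver enzyme CYP2C9 beyond about 50% at 5 µM, limit read from the data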
Target sequence (P11712 whole entry, looked up): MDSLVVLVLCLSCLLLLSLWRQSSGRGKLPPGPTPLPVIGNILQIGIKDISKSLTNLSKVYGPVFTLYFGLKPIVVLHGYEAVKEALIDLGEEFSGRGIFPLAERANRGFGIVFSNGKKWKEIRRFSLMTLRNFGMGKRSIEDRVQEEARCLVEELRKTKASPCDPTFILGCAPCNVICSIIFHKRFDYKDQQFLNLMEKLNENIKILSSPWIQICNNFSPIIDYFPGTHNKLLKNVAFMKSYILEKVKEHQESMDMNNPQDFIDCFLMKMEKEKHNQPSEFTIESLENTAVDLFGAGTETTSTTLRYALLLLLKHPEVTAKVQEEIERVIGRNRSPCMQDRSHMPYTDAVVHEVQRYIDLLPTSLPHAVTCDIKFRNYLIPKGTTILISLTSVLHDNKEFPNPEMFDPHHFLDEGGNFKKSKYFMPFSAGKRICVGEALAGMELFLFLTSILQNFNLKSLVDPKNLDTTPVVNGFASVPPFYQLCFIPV
CYP2C19 activ: activators of human cytochrome P450 2C19 | 96,000 tested, under 10 active | recombinant CYP2C19, luciferin-H EGE luminescence; hits give high values; 0 = fully inhibited enzyme, 1 = untreated enzyme | AID 1025 | activation factor at 5 µM;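 active = activation factor of at least 2 at 5 µM in the primary screen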
CYP2C9 activ: increases human cytochrome P450 2C9 activity | activation factor at 5 µM | P11712 | AID 1024 | 96,000 compounds, 1.4% hits | recombinant CYP2C9, luciferin-H conversion, luminescence; hits give high values; factor 1 = untreated enzyme, 0 = blocked;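 active = activation factor of 2 or more for CYP2C9 at a 5 µM dose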
CYP2C19 inhib: human CYP2C19 inhibition; CYP2C19 Supersomes, luciferin-H EGE luminescence, 30 min; AID 778; 96,000 compounds, 21% hits; P33261; inhibition, % at 5 µM;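 active = CYP2C19 inhibition above a set limit at 5 µM in the primary screen, cut at about 50% in these data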
PostGolgi ctrl: inhibits growth of the yeast control strain | efflux-deficient yeast background strain, growth absorbance A615, 16 h | inhibition, % at 10 µM | 98,000 compounds, 5% hits | AID 738
PostGolgi yeast: growth inhibition of a yeast mutant, post-Golgi transport screen; AID 739; post-Golgi transport phenotypic cell assay; 98,000 compounds, 0.9% hits; inhibition, % at 10 µM;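 also: yeast cells grown in 1536-well plates; yeast grown about 18 h at 30C before absorbance read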
Of the large screens only hits and unclear results are named; the others gave an inactive call. Rule as the data show it, unless noted: active = inhibition above about 30%; inactive = the rest.

CCSc1ccccc1C(=O)Nc1cccc(OC)c1	none
Cc1ccccc1N=C1NC(=O)CS1	none
COC(=O)c1cc(OC)c(OC)cc1NC(=S)N1CCC(C(N)=O)CC1	none
Cc1oc(-c2ccc(Cl)cc2)nc1CN1CCC(C(=O)N2CCc3ccccc3C2)CC1	CYP2C19 inhib 89.6
Cc1ccc(Nc2cc(=O)oc3ccccc23)c(C)c1	PostGolgi ctrl 44
Cn1c(CCNC(=O)c2ccccc2F)nnc1SCc1nc2ccccc2c(=O)[nH]1	CYP2C9 inh 63.9
CC1(C)Cc2c(c(N3CCOCC3)nc3sc4c(NCc5ccccc5)nnnc4c23)CS1	CYP2C9 inh 98.5, CYP2C19 inhib 57.4
O=C(CN(c1ccc2c(c1)OCCO2)S(=O)(=O)c1ccccc1)NCc1ccco1	CYP2C9 inh 62, CYP2C19 inhib 71
CC(NC(=O)C(C)(C)C)c1nc2ccccc2n1C (configuration not stated)	none
Cc1cc(C)c(C#N)c(SCC(=O)NC2CC2)n1	none
Cn1cc(SCC(=O)Nc2nc3ccccc3s2)c2ccccc21	PostGolgi ctrl 64
O=c1/c(=C\c2ccc(O)cc2)sc2n1C(c1ccccc1)C(c1ccccc1)=NN=2 (configuration not stated)	CYP2C9 inh 56
Cc1nc2ccc(S(=O)(=O)NC(C(=O)NC3CCCC3)C(C)C)cc2s1 (configuration not stated)	none
COc1ccc(CNC(=O)CN(Cc2ccc(Cl)cc2)S(=O)(=O)c2ccccc2)cc1	PostGolgi ctrl 39
Cc1cc(C)cc(OCC(=O)Nc2nonc2NC(=O)COc2cc(C)cc(C)c2)c1	CYP2C9 inh 64
COc1ccc(OC)c(S(=O)(=O)N2CCN(C)CC2)c1	none
O=C(Cn1ncc2c(=O)oc3ccccc3c21)NCCCN1CCCC1=O	CYP2C19 inhib 80.0
Cc1sc(NC(=O)CSc2nc(N)n(CC(=O)c3ccccc3)n2)c(C#N)c1C	CYP2C9 inh 98, CYP2C19 inhib 93
N#CCCCCN1c2cccc3cccc(c23)S1(=O)=O	CYP2C9 activ 4.9, CYP2C19 inhib 85
Cc1ccccc1Cn1ccc(NC(=O)c2onc(C)c2Cl)n1	none (no result: CYP2C9 inh, CYP2C19 activ, CYP2C9 activ, CYP2C19 inhib)
CN1CCN(c2nc(NCCOC34CC5CC(CC(C5)C3)C4)nc(OCC(F)(F)F)n2)CC1	none
CSc1nc2nccc(-c3ccc(Oc4ccccc4)cc3)n2n1	CYP2C9 inh 56, CYP2C19 inhib 51, PostGolgi ctrl 33
C=CCn1c(SCC(N)=O)nnc1-c1ccccc1O	none
CC(=O)c1c(C(C)=O)c(C)n(NC(=O)c2ccc(Cl)cc2)c1C	PostGolgi yeast 31.2
CCn1c(CCC(=O)Nc2nc3c(s2)CCCC3)nc2cc(S(=O)(=O)N(C)C)ccc21	CYP2C9 inh 91, CYP2C19 inhib 75, PostGolgi ctrl 33
CCOC(=O)/C=C/S(=O)(=O)c1ccc(NC(C)=O)cc1	none
COc1ccc(CC(=O)Nc2ccc(C(=O)NCC(C)C)cc2)cc1	none
O=C(OCn1ncc(Br)c(Br)c1=O)c1ccc(F)cc1	CYP2C19 inhib 88.7, PostGolgi ctrl 46.3, PostGolgi yeast 106.7
CCOc1ccccc1NC(=O)CCC(=O)Nc1ccccc1OCC	CYP2C9 activ 2.7
O=C(Cn1cc(C(F)(F)F)ccc1=O)N1CCN(S(=O)(=O)c2ccccc2)CC1	none
COc1ccc(C(=O)CSc2nnc(CNC(=O)c3ccc(OC)c(OC)c3)n2C)cc1	none
CCOC(=O)c1c(N)sc(C(O)(C(F)(F)F)C(F)(F)F)c1-c1ccccc1	CYP2C9 inh 99, CYP2C19 inhib 90, PostGolgi ctrl 32
O=C(NCCCN1CCCC1=O)c1csc2ccccc12	none
CC(C)(CNS(=O)(=O)c1ccc(Cl)cc1)N1CCCCC1	CYP2C19 inhib 64
CCC(C)(C)NC(=O)c1ccc(S(=O)(=O)N(C)c2ccccc2OC)cc1	CYP2C9 inh 65
Cc1csc(=Nc2ccc(S(=O)(=O)N3CCOCC3)cc2)n1Cc1ccco1	CYP2C9 inh 64, PostGolgi ctrl 44
CC1=C(C)CC(C(=O)NCc2ccc3c(c2)OCO3)C(C(=O)O)C1 (configuration not stated)	none
CCn1cc([N+](=O)[O-])c(C(=O)Nc2cc(C)on2)n1	none
O=C(c1cccs1)N(Cc1ccccn1)Cc1ccco1	CYP2C19 inhib 54.2
O=C(c1cccs1)c1ccc(-c2cccs2)s1	CYP2C9 inh 74
O=C(N/C(=C\c1cccc([N+](=O)[O-])c1)C(=O)N1CCCCC1)c1cccs1	none
CCOC(=O)c1cnc(SC2CC(=O)N(c3ccc(OC)c(OC)c3)C2=O)nc1N (configuration not stated)	CYP2C9 inh 92
COC(=O)c1ccc(CSc2nc3c(cnn3-c3ccc(F)cc3)c(=O)[nH]2)o1	none (no result: CYP2C9 inh, CYP2C19 activ, CYP2C9 activ, CYP2C19 inhib)
CCN(CC)C(C(=O)Nc1ccc(C(C)C)cc1)c1ccc2c(c1)OCO2 (configuration not stated)	none
N#CCSc1nnc(-c2ccccc2)c(-c2ccccc2)n1	none
C=CCn1c(-c2c[nH]c3ccccc23)n[nH]c1=S	none
CCOC(=O)C1=C(N)Oc2c(oc(CO)cc2=O)C1c1c(F)cccc1Cl (configuration not stated)	CYP2C9 inh 58.8, CYP2C19 inhib 70.7
Cc1cc(OCC(=O)NCc2nc(-c3ccccc3)no2)c(C)cc1Br	PostGolgi ctrl 33.0
c1cncc(-c2nc(Oc3ccc(-c4nnco4)cc3)c3c4c(sc3n2)CCCC4)c1	CYP2C9 inh 97.5, CYP2C19 inhib 93.2 (no result: PostGolgi ctrl, PostGolgi yeast)
COc1cccc(NC(=O)Cn2nc(Cc3cccnc3)c3ccccc3c2=O)c1	CYP2C9 inh 59.1
Cc1cc(C)n2nc(SCc3nnc(SCCCCl)o3)nc2n1	none
O=C(COC(=O)c1cccc(C(=O)OCC(=O)NC2CCCCC2)n1)NC1CCCCC1	none
CCSc1nnc(NC(=O)CSc2nc(CC)nc3c2c(=O)n(C)c(=O)n3C)s1	none
CCN(CC)C(=O)Nc1cnc2ccccc2c1	PostGolgi ctrl 33
CCOc1ccccc1NC(=O)CN1CCC(NC(=O)c2ccccc2)CC1	CYP2C19 inhib 95
COc1cccc(N(C(=O)c2ccco2)C(C(=O)NC2CCCC2)c2cccnc2)c1 (configuration not stated)	CYP2C9 inh 65, CYP2C19 inhib 67
CC1=NN(C(=O)c2ccc(Br)cc2)C(O)(C(F)(F)OC(F)(F)F)C1 (configuration not stated)	CYP2C19 inhib 53
COCc1cc(C)nc(SCC(=O)Nc2ccc(C)c(C)c2)c1C#N	none
